Where “and” joins values, the source holds several entries; their conditions need not be identical. Equal entries are not always repeated. The panel holds about 83,000 compounds, 20% with a hit somewhere; the sample as a whole holds those more often.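 Growth was measured after 48 h exposure to one concentration of compound in 96-well plates. Values under 10 count as active.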 Calls of active or inactive are those of the source.
Assays:
Assay in all cases: NCI-60 one-dose screen, 48 h (100 = growth as untreated, 0 = no growth, -100 = all killed)
DU-145 prostate = system: DU-145 prostate
K-562 leukemia = system: K-562 leukemia
MALME-3M melanoma = system: MALME-3M melanoma
MDA-MB-231 breast = system: MDA-MB-231 breast
RXF 393 renal = system: RXF 393 renal
SF-268 CNS = system: SF-268 CNS
SF-295 CNS = system: SF-295 CNS
SF-539 CNS = system: SF-539 CNS
UACC-257 melanoma = system: UACC-257 melanoma
M14 melanoma = system: M14 melanoma

Measured: growth

Cc1c(-c2ccccc2)[nH]c2ccccc12
inactive: DU-145 prostate; 10 µM 107% | K-562 leukemia; 10 µM 110% | MALME-3M melanoma; 10 µM 106% | MDA-MB-231 breast; 10 µM 95.1% | RXF 393 renal; 10 µM 109% | SF-268 CNS; 10 µM 104% | SF-295 CNS; 10 µM 106% | SF-539 CNS; 10 µM 99.3% | UACC-257 melanoma; 10 µM 112% | M14 melanoma; 10 µM unless noted 143%

Cn1c2nc3ccccc3c-2nc2ccccc21
inactive: DU-145 prostate; 10 µM 94.4% and 95.7% | K-562 leukemia; 10 µM 121% and 94.7% | MALME-3M melanoma; 10 µM 116% and 115% | MDA-MB-231 breast; 10 µM 79.9% and 83.8% | RXF 393 renal; 10 µM 91% and 90.7% | SF-268 CNS; 10 µM 97% and 97.7% | SF-295 CNS; 10 µM 96.8% and 107% | SF-539 CNS; 10 µM 92.2% and 77.2% | UACC-257 melanoma; 10 µM 108% and 94.5% | M14 melanoma; 10 µM unless noted 108% and 100%

CC1CCC2(C(=O)O)CCC3(C)C(=CCC4C5(C)CC(O)C(O)C(C)(CO)C5C(O)CC43C)C2C1C (configuration not stated)
inactive: DU-145 prostate; 10 µM 110% | K-562 leukemia; 10 µM 106% | MALME-3M melanoma; 10 µM 103% | MDA-MB-231 breast; 10 µM 107% | RXF 393 renal; 10 µM 26.2% | SF-268 CNS; 10 µM 111% | SF-295 CNS; 10 µM 112% | SF-539 CNS; 10 µM 99.6% | UACC-257 melanoma; 10 µM 93.7% | M14 melanoma; 10 µM unless noted 53.9%

CN(CC(=O)O)c1ccc(/C=C/c2ccnc3ccccc23)cc1
inactive: DU-145 prostate; 10 µM 97.7% | K-562 leukemia; 10 µM 50.5% | MALME-3M melanoma; 10 µM 99.2% | MDA-MB-231 breast; 10 µM 66.8% | RXF 393 renal; 10 µM 111% | SF-268 CNS; 10 µM 90.1% | SF-295 CNS; 10 µM 92.2% | SF-539 CNS; 10 µM 90.3% | UACC-257 melanoma; 10 µM 86.9% | M14 melanoma; 10 µM unless noted 90.3%

Cc1cc(C)c(N2C(=O)CC(Sc3ccccc3N)C2=O)c(C)c1 (configuration not stated)
inactive: DU-145 prostate; 10 µM 89.5% | K-562 leukemia; 10 µM 47.4% | MALME-3M melanoma; 10 µM 77.5% | MDA-MB-231 breast; 10 µM 83.1% | RXF 393 renal; 10 µM 84.8% | SF-268 CNS; 10 µM 80.7% | SF-295 CNS; 10 µM 47.5% | SF-539 CNS; 10 µM 88% | UACC-257 melanoma; 10 µM 60.4% | M14 melanoma; 10 µM unless noted 60.3%

S=P(N1CC1)(N1CC1)N1CC1
inactive: DU-145 prostate; 10 µM 121% and 71.9% | K-562 leukemia; 10 µM 109% and 53.2% | K-562 leukemia; 100 µM 43.4% | MALME-3M melanoma; 10 µM 98.1% and 97.8% | MALME-3M melanoma; 100 µM 82% | MDA-MB-231 breast; 10 µM 100% and 103% | MDA-MB-231 breast; 100 µM 101% | RXF 393 renal; 10 µM 120% and 86% | RXF 393 renal; 100 µM 14.4% | SF-268 CNS; 10 µM 124% and 83.6% | SF-268 CNS; 100 µM 36.5% | SF-295 CNS; 10 µM 104% and 81.7% | SF-295 CNS; 100 µM 14.3% | SF-539 CNS; 10 µM 113% and 94.6% | UACC-257 melanoma; 10 µM 107% and 87.7% | UACC-257 melanoma; 100 µM 37.2% | M14 melanoma; 10 µM unless noted 96.2% and 60.4%
active: DU-145 prostate; 100 µM -0.811% | SF-539 CNS; 100 µM -8.76%

CC(=O)O[C@H]1C(=O)[C@@]2(C)[C@H]([C@H](OC(=O)c3ccccc3)[C@]3(O)C[C@H](OC(=O)[C@H](O)[C@@H](NC(=O)c4ccccc4)c4ccccc4)C(C)=C1C3(C)C)[C@]1(OC(C)=O)CO[C@@H]1C[C@@H]2O
inactive: K-562 leukemia; 0.01 µM 10.7% | MALME-3M melanoma; 0.01 µM 52.3% | MALME-3M melanoma; 2.5 µM 51.7% | MALME-3M melanoma; 5 µM 61.6% | MALME-3M melanoma; 10 µM 52.5% and 62.6% | MDA-MB-231 breast; 0.01 µM 49.4% | SF-268 CNS; 0.01 µM 42.1% | SF-268 CNS; 2.5 µM 27.2% | SF-268 CNS; 5 µM 29.5% | SF-268 CNS; 10 µM 37.1% and 36.3% | SF-295 CNS; 0.01 µM 55.9% | UACC-257 melanoma; 0.01 µM 14.6% | UACC-257 melanoma; 2.5 µM 48.7% | UACC-257 melanoma; 5 µM 59.6% | UACC-257 melanoma; 10 µM 26.9% and 65% | M14 melanoma; 5 µM 19.5% | M14 melanoma; 10 µM 24.9% and 24.5%
active: DU-145 prostate; 0.01 µM -35.7% | DU-145 prostate; 2.5 µM -5.74% | DU-145 prostate; 5 µM -7.54% | DU-145 prostate; 10 µM -49.5% and -4.6% | K-562 leukemia; 2.5 µM 5.83% | K-562 leukemia; 5 µM 6.14% | K-562 leukemia; 10 µM -6.92% and 5.96% | MDA-MB-231 breast; 2.5 µM -6.11% | MDA-MB-231 breast; 5 µM 2.87% | RXF 393 renal; 0.01 µM 1.22% | RXF 393 renal; 2.5 µM -29.4% | RXF 393 renal; 5 µM -25.8% | SF-295 CNS; 2.5 µM 2.61% | SF-295 CNS; 5 µM 3.25% | SF-295 CNS; 10 µM 9.92% and 1.83% | SF-539 CNS; 0.01 µM -15.1% | SF-539 CNS; 2.5 µM -28.7% | SF-539 CNS; 5 µM -33.8% | SF-539 CNS; 10 µM -14.3% and -16.1% | M14 melanoma; 2.5 µM -1.65%
28.9% (inactive) and -25.2% (active): RXF 393 renal; 10 µM
29.1% (inactive) and 5.06% (active): MDA-MB-231 breast; 10 µM

O=S(=O)(c1cc(Cl)ccc1O)c1cc(Cl)ccc1O
inactive: DU-145 prostate; 10 µM 100% | K-562 leukemia; 10 µM 62.1% | MALME-3M melanoma; 10 µM 95.7% | MDA-MB-231 breast; 10 µM 95.4% | RXF 393 renal; 10 µM 102% | SF-268 CNS; 10 µM 88.2% | SF-295 CNS; 10 µM 85.2% | SF-539 CNS; 10 µM 86.6% | UACC-257 melanoma; 10 µM 35.1% | M14 melanoma; 10 µM unless noted 75.8%

O=C(O)c1ccccc1.[Ag]
inactive: DU-145 prostate; 10 µM 105% | K-562 leukemia; 10 µM 90.3% | MALME-3M melanoma; 10 µM 119% | MDA-MB-231 breast; 10 µM 89% | RXF 393 renal; 10 µM 106% | SF-268 CNS; 10 µM 97.1% | SF-295 CNS; 10 µM 99.7% | SF-539 CNS; 10 µM 106% | UACC-257 melanoma; 10 µM 93.6% | M14 melanoma; 10 µM unless noted 96.4%

O=C1c2cccc3cc([N+](=O)[O-])cc(c23)C(=O)N1CCN1CCCC1
active: DU-145 prostate; 10 µM -30.9% | K-562 leukemia; 10 µM -10.2% | MALME-3M melanoma; 10 µM -26.4% | RXF 393 renal; 10 µM -43% | SF-268 CNS; 10 µM 0.438% | SF-539 CNS; 10 µM -20.7% | UACC-257 melanoma; 10 µM 3.14% | M14 melanoma; 10 µM unless noted 0.262%
inactive: MDA-MB-231 breast; 10 µM 20.6% | SF-295 CNS; 10 µM 11%

O=C(NC(=S)Nc1ccccn1)c1ccccc1
inactive: DU-145 prostate; 10 µM 96.2% | K-562 leukemia; 10 µM 143% | MALME-3M melanoma; 10 µM 82.6% | MDA-MB-231 breast; 10 µM 91.6% | RXF 393 renal; 10 µM 103% | SF-268 CNS; 10 µM 104% | SF-295 CNS; 10 µM 104% | SF-539 CNS; 10 µM 88.6% | UACC-257 melanoma; 10 µM 110% | M14 melanoma; 10 µM unless noted 91.9%

Cc1cc(O)c2c(c1O)C(=O)C13C(=C2O)C(=O)C2C(O)C1C1C(O)C3C(=O)C3=C(O)c4c(O)cc(C)c(O)c4C(=O)C321 (configuration not stated)
active: DU-145 prostate; 10 µM -6.49% | K-562 leukemia; 10 µM 9.5% | MALME-3M melanoma; 10 µM -2.77% | RXF 393 renal; 10 µM -13.7% | SF-295 CNS; 10 µM -30.2% | SF-539 CNS; 10 µM -47.2% | UACC-257 melanoma; 10 µM 8.71%
inactive: MDA-MB-231 breast; 10 µM 13.6% | SF-268 CNS; 10 µM 10.6%

Cn1ncc2cc3c(Nc4ccc(Cl)cc4)cccc3nc21
inactive: DU-145 prostate; 10 µM 90% | K-562 leukemia; 10 µM 80.2% | MALME-3M melanoma; 10 µM 122% | MDA-MB-231 breast; 10 µM 81.7% | RXF 393 renal; 10 µM 90.5% | SF-268 CNS; 10 µM 85.5% | SF-295 CNS; 10 µM 87.6% | SF-539 CNS; 10 µM 90.7% | UACC-257 melanoma; 10 µM 100% | M14 melanoma; 10 µM unless noted 104%

CC[C@@]1(OC(=O)CN(C)C)C(=O)OCc2c1cc1n(c2=O)Cc2cc3c(N)cccc3nc2-1
inactive: MDA-MB-231 breast; 10 µM 27.7%
active: DU-145 prostate; 10 µM 4.87% | K-562 leukemia; 10 µM 9.06% | MALME-3M melanoma; 10 µM -23.9% | RXF 393 renal; 10 µM -23.4% | SF-268 CNS; 10 µM 8.15% | SF-295 CNS; 10 µM -7.04% | SF-539 CNS; 10 µM -30.9% | UACC-257 melanoma; 10 µM -35.4% | M14 melanoma; 10 µM unless noted -40.1%

O=C1C(Cl)=C(Cl)C(Cl)(Cl)C(Cl)C1(Cl)Cl (configuration not stated)
inactive: DU-145 prostate; 10 µM 114% | K-562 leukemia; 10 µM 102% | MALME-3M melanoma; 10 µM 99.9% | MDA-MB-231 breast; 10 µM 96.2% | RXF 393 renal; 10 µM 116% | SF-268 CNS; 10 µM 108% | SF-295 CNS; 10 µM 94.5% | SF-539 CNS; 10 µM 96.2% | UACC-257 melanoma; 10 µM 110% | M14 melanoma; 10 µM unless noted 103%

CN(C)c1ccc(/C=C/c2ccnc3ccccc23)cc1N
inactive: DU-145 prostate; 10 µM 83.5% | K-562 leukemia; 10 µM 31.1% | MALME-3M melanoma; 10 µM 68% | MDA-MB-231 breast; 10 µM 46.1% | RXF 393 renal; 10 µM 80.9% | SF-268 CNS; 10 µM 87.4% | SF-295 CNS; 10 µM 74.8% | SF-539 CNS; 10 µM 76.9% | UACC-257 melanoma; 10 µM 58.7% | M14 melanoma; 10 µM unless noted 73.9%

Cc1cc(N=C2C=CC(=[N+](C)C)C=C2)c(N)cc1N
inactive: DU-145 prostate; 10 µM 104% | K-562 leukemia; 10 µM 57.3% | MALME-3M melanoma; 10 µM 106% | MDA-MB-231 breast; 10 µM 65.2% | RXF 393 renal; 10 µM 96.3% | SF-268 CNS; 10 µM 97.9% | SF-295 CNS; 10 µM 90.8% | SF-539 CNS; 10 µM 89.3% | UACC-257 melanoma; 10 µM 103% | M14 melanoma; 10 µM unless noted 107%

NCc1c(O)ccc2ccccc12
inactive: DU-145 prostate; 10 µM 109% | K-562 leukemia; 10 µM 99.1% | MALME-3M melanoma; 10 µM 96.6% | MDA-MB-231 breast; 10 µM 105% | RXF 393 renal; 10 µM 102% | SF-268 CNS; 10 µM 97.2% | SF-295 CNS; 10 µM 75.5% | SF-539 CNS; 10 µM 92.8% | UACC-257 melanoma; 10 µM 95.6% | M14 melanoma; 10 µM unless noted 90.8%
